From PubChem BioAssay (EPA / NIEHS)
Inconclusive results are not listed. Activity calls are given as the source filed them. The calls were made as follows, unless noted: active = hit-call score of the fitted dose curve at least 0.9, where 1 is the maximum; inactive = score below 0.9.

Tests used:
[1] = target: Nucleoli Translocation, AR (gene 367) (UniProt P10275); assay: UPITT_HCI_U2OS_AR_TIF2_Nucleoli_Antagonist: University of Pittsburgh U2OS Androgen Receptor-Transcriptional Intermediary Factor 2 (AR-TIF2) Antagonism High Content Imaging Assay for Nucleoli Translocation (AID 2283997; active = hit-call score of the fitted dose curve at least 0.9, where 1 is the maximum)
Method in brief: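 Compounds are added at 20 uM final concentration in 0.2% DMSO to U2OS cells carrying AR-RFP and TIF2-GFP fusions. Nucleolar AR-RFP fluorescence is then quantified by automated imaging. Antagonism is fitted positively against DHT baseline.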

[2] = target: Nucleoli Translocation, AR (gene 367) (UniProt P10275); assay: UPITT_HCI_U2OS_AR_TIF2_Nucleoli_Agonist: University of Pittsburgh U2OS Androgen Receptor-Transcriptional Intermediary Factor 2 (AR-TIF2) Agonism High Content Imaging Assay for Nucleoli Translocation (AID 2283998; active = hit-call score of the fitted dose curve at least 0.9, where 1 is the maximum)
Method in brief: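 RFP-AR / GFP-TIF2 cells; cpds diluted in serum-free medium; single-point screen 20 uM final (0.2% DMSO), actives confirmed in triplicate; conc-response 0.195–50 uM final (0.5% DMSO). Readout: nucleolar red fluorescence, positive direction vs DMSO.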

[3] = target: Ratio of Nucleoli Translocation and Cytoplasm, AR (gene 367) (UniProt P10275); assay: UPITT_HCI_U2OS_AR_TIF2_Nucleoli_Cytoplasm_Ratio_Antagonist: University of Pittsburgh U2OS Androgen Receptor-Transcriptional Intermediary Factor 2 (AR-TIF2) Antagonism High Content Imaging Assay for Ratio of Nucleoli Translocation and Cytoplasm (AID 2283999; active = hit-call score of the fitted dose curve at least 0.9, where 1 is the maximum;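 also: antagonists lower the DHT-driven ratio of nucleolar to cytoplasmic red signal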)
Method in brief: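 This antagonist-mode endpoint tracks AR-RFP localisation, the nucleolus-to-cytoplasm intensity ratio, in TIF2-GFP-coexpressing U2OS cells. DMSO stays at or below 0.5%; testing spans 20 uM single-dose and 0.195–50 uM series, with DHT setting the activity baseline.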

[4] = target: Ratio of Nucleoli Translocation and Cytoplasm, AR (gene 367) (UniProt P10275); assay: UPITT_HCI_U2OS_AR_TIF2_Nucleoli_Cytoplasm_Ratio_Agonist: University of Pittsburgh U2OS Androgen Receptor-Transcriptional Intermediary Factor 2 (AR-TIF2) Agonism High Content Imaging Assay for Ratio of Nucleoli Translocation and Cytoplasm (AID 2284000; active = hit-call score of the fitted dose curve at least 0.9, where 1 is the maximum;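 also: hits raise the red nucleolar to cytoplasm ratio above vehicle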)
Method in brief: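 Human osteosarcoma U2OS line, AR-RFP plus TIF2-GFP; compounds 0.195–50 uM final, 0.5% DMSO. Readout: nucleolar/cytoplasmic RFP ratio by HCI, positive direction vs DMSO baseline.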

[5] = CCTE_Simmons_MITO_basal_resp_rate: CCTE's HepG2 Seahorse XF Respirometric Screening Assay at Basal Respiratory State, Simmons Lab (AID 2284001); details: actives raise or lower the signal
Method in brief: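 Basal-phase OCR of HepG2 cells on a Seahorse XF96, analysed by bidirectional fit relative to DMSO vehicle; chemicals at 7 concentrations, 125 nM–100 uM final; three biological replicates; fenpyroximate and 2,4-dinitrophenol positive controls.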

[6] = CCTE_Simmons_MITO_max_resp_rate: CCTE's HepG2 Seahorse XF Respirometric Screening Assay at Maximal Respiratory State [uncoupled], Simmons Lab (AID 2284002); details: actives raise or lower the signal
Method in brief: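 HepG2, Seahorse XF96, maximal OCR post-FCCP. Cpd 125 nM–100 uM final (7 conc), n=3 biological. Kinetic reads every 6 min (3 min mix/3 min measure) over 72 min; fit bidirectional vs DMSO.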

[7] = CCTE_Simmons_MITO_inhib_resp_rate: CCTE's HepG2 Seahorse XF Respirometric Screening Assay at Inhibited Respiratory State [full ETC block], Simmons Lab (AID 2284006); details: actives raise or lower the signal
Method in brief: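 Test chemicals at seven final concentrations (125 nM–100 uM) in three biological replicates, with DMSO as vehicle. HepG2 oxygen consumption was then tracked on a Seahorse XF96 for 72 min through FCCP and rotenone/antimycin A phases, with the inhibited-phase rate as the endpoint.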

[8] = CCTE_Harrill_HTTr_Viability_DMEM_24hr: (Pilot) CCTE's 24-hour Cell Viability Assessment for the High-Throughput Transcriptomics (HTTr) Platform, in MCF-7 cells cultured in DMEM + 10% fetal bovine serum, Harrill Lab (AID 2283975)
Method in brief: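 Pilot study: propidium iodide dye exclusion, imaged by high content microscopy, after 24 h compound exposure (eight concentrations) in MCF-7 cultured in DMEM + 10% fetal bovine serum; DMSO served as negative control and baseline.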

[9] = CCTE_Harrill_HTTr_Viability_PRF_DMEM_6hr: (Pilot) CCTE's 6-hour Cell Viability Assessment for the High-Throughput Transcriptomics (HTTr) Platform, in MCF-7 cells cultured phenol red-free DMEM + 10% charcoal-stripped fetal bovine serum, Harrill Lab (AID 2283976)
Method in brief: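 Membrane integrity by high-content imaging of propidium iodide uptake, six hours after dosing with eight concentrations. Cells: MCF-7 grown in phenol red-free DMEM plus 10% charcoal-stripped serum; DMSO serves as baseline for bidirectional fits.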

[10] = CCTE_Harrill_HTTr_Viability_PRF_DMEM_12hr: (Pilot) CCTE's 12-hour Cell Viability Assessment for the High-Throughput Transcriptomics (HTTr) Platform, in MCF-7 cells cultured in phenol red-free DMEM + 10% charcoal-stripped fetal bovine serum, Harrill Lab (AID 2283977)
Method in brief: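 Membrane integrity was scored via propidium iodide dye exclusion imaging, fitted in both directions relative to DMSO. Compounds ran as eight-point dilutions for 12 hours on MCF-7 grown in phenol red-free DMEM plus 10% charcoal-stripped serum.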

[11] = CCTE_Harrill_HTTr_Viability_PRF_DMEM_24hr: (Pilot) CCTE's 24-hour Cell Viability Assessment for the High-Throughput Transcriptomics (HTTr) Platform, in MCF-7 cells cultured in phenol red-free DMEM + 10% charcoal-stripped fetal bovine serum, Harrill Lab (AID 2283980)
Method in brief: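 Propidium iodide exclusion imaged at 24 h after dosing scores viability; cells were MCF-7 grown in phenol red-free DMEM plus 10% charcoal-stripped serum, tested in eight concentrations, fitted in both directions against DMSO.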

[12] = CCTE_Harrill_HTTr_Apoptosis_DMEM_6hr: (Pilot) CCTE's 6-hour Apoptosis Assessment for the High-Throughput Transcriptomics (HTTr) Platform, in MCF-7 cells cultured in DMEM + 10% fetal bovine serum, Harrill Lab (AID 2283981)
Method in brief: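 MCF-7 cells grown in DMEM + 10% FBS were exposed for 6 hours to an eight-point dilution series. CellEvent Caspase 3/7 Green signal was imaged; activity fitted bidirectionally against DMSO.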

[13] = CCTE_Harrill_HTTr_Apoptosis_DMEM_12hr: (Pilot) CCTE's 12-hour Apoptosis Assessment for the High-Throughput Transcriptomics (HTTr) Platform, in MCF-7 cells cultured in DMEM + 10% fetal bovine serum, Harrill Lab (AID 2283982)
Method in brief: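 Caspase-3/7 activity was measured by high-content imaging (CellEvent Caspase 3/7 Green) after a 12-hour exposure of MCF-7 cells grown in DMEM with 10% FBS. Eight-point concentration series, fitted bidirectionally against vehicle.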

[14] = CCTE_Harrill_HTTr_Apoptosis_DMEM_24hr: (Pilot) CCTE's 24-hour Apoptosis Assessment for the High-Throughput Transcriptomics (HTTr) Platform, in MCF-7 cells cultured in DMEM + 10% fetal bovine serum, Harrill Lab (AID 2283983)
Method in brief: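 Caspase-3/7 activity read by high-content imaging (CellEvent Green reagent) 24 h after dosing. MCF-7 cells grown in DMEM with 10% FBS received an eight-point concentration series; fits were bidirectional versus DMSO.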

[15] = CCTE_Harrill_HTTr_Apoptosis_PRF_DMEM_6hr: (Pilot) CCTE's 6-hour Apoptosis Assessment for the High-Throughput Transcriptomics (HTTr) Platform, in MCF-7 cells cultured phenol red-free DMEM + 10% charcoal-stripped fetal bovine serum, Harrill Lab (AID 2283984)
Method in brief: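 Caspase-3/7 activity (CellEvent Green) read by high-content imaging 6 h after dosing, eight concentrations. Cells: MCF-7, phenol red-free DMEM with 10% charcoal-stripped serum. Curves fit both directions against DMSO.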

[16] = CCTE_Harrill_HTTr_Apoptosis_PRF_DMEM_12hr: (Pilot) CCTE's 12-hour Apoptosis Assessment for the High-Throughput Transcriptomics (HTTr) Platform, in MCF-7 cells cultured in phenol red-free DMEM + 10% charcoal-stripped fetal bovine serum, Harrill Lab (AID 2283985)
Method in brief: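 Caspase-3/7 activity by CellEvent Green high content imaging after 12 h compound exposure (eight concentrations) in MCF-7 grown in phenol red-free DMEM plus 10% charcoal-stripped serum; DMSO as baseline.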

[17] = CCTE_Harrill_HTTr_Apoptosis_PRF_DMEM_24hr: (Pilot) CCTE's 24-hour Apoptosis Assessment for the High-Throughput Transcriptomics (HTTr) Platform, in MCF-7 cells cultured in phenol red-free DMEM + 10% charcoal-stripped fetal bovine serum, Harrill Lab (AID 2283986)
Method in brief: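 Eight concentrations tested for 24 h on MCF-7 grown in charcoal-stripped serum, phenol red-free DMEM. High content imaging of CellEvent Caspase 3/7 Green signal gives apoptosis read-out, fitted both ways relative to DMSO.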

Measured: AC50

Nucleoli Translocation, AR (gene 367), sequence (P10275 whole entry, looked up, the tested form may be a part): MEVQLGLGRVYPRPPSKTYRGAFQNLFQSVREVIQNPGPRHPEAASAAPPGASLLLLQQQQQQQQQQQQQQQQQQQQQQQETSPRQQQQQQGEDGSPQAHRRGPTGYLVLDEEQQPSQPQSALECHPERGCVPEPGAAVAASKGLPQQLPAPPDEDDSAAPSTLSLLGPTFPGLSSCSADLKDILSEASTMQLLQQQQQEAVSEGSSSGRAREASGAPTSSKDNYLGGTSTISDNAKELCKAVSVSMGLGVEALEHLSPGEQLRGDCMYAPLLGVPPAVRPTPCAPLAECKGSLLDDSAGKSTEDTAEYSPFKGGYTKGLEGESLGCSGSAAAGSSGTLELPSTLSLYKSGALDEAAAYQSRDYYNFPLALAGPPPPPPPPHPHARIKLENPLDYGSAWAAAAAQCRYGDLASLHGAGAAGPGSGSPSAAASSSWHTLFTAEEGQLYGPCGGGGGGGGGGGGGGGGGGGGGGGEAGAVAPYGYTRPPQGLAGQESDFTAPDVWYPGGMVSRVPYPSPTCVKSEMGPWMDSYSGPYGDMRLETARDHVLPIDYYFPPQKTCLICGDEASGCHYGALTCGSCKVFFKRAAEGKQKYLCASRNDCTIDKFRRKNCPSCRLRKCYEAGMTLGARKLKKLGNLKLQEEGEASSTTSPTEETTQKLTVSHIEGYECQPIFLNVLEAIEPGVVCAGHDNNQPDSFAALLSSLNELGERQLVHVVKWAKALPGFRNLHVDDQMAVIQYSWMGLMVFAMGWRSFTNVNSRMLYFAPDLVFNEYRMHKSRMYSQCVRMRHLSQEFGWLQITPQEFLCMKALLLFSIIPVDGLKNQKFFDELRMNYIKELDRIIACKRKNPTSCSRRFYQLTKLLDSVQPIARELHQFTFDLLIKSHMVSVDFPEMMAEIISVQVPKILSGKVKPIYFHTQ
Ratio of Nucleoli Translocation and Cytoplasm, AR (gene 367), sequence (P10275 whole entry, looked up): as the sequence (P10275 whole entry, looked up, the tested form may be a part) above

COc1ccc(-c2ccccc2)cc1NNC(=O)OC(C)C
inactive: [1] | [2] | [3] | [4] | [5] | [6] | [7]

COCc1cnc(C2=NC(C)(C(C)C)C(=O)N2)c(C(=O)O)c1 (stereo not given)
inactive: [1] | [2] | [4]

CC(C)=CC1C(C(=O)OCc2coc(Cc3ccccc3)c2)C1(C)C (stereo not given)
inactive: [5] | [6] | [7]

CC1(C)CCC(=Cc2ccc(Cl)cc2)C1(O)Cn1cncn1 (stereo not given)
inactive: [3]
active: [1] 2.9 µM | [2] 9.87 µM | [4] 15.9 µM

CCOC(=O)C(C)OC(=O)c1cc(Oc2ccc(C(F)(F)F)cc2Cl)ccc1[N+](=O)[O-] (stereo not given)
not listed: [1] | [2] | [3] | [4] | [5] | [6] | [7]
inactive: all other assays above

COC(=O)N(C(=O)N1CO[C@@]2(C(=O)OC)Cc3cc(Cl)ccc3C2=N1)c1ccc(OC(F)(F)F)cc1
inactive: [1] | [3] | [4]
